# M18AAP inhibitor: PfM18AAP enzyme inhibition | recombinant PfM18AAP, H-Glu-NHMec fluorogenic cleavage | inhibition, % at 7.35 µM | hit rate 1.2% among 290,000 | AID 1822;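 active = inhibition above the campaign mean inhibition over all tested compounds plus 3 SD, cut at about 28% in these data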;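 also: 0% = plate median of test compound wells and 100% = 2 mM ZnCl2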
# IDE cell inh: inhibits human insulin-degrading enzyme in HEK cells | FAbetaB cleavage, fluorescence polarization | inhibition, % at 5.59 µM | hit rate 0.41% among 320,000 | AID 434962;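 active = percent inhibition above the average of all tested compounds plus 3 SD, set per screening campaign, cut at about 16% in these data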;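 also: IDE supplied by intact live HEK cells; FP after avidin binding of uncleaved biotin substrate so inhibition keeps polarization high; 0% = DMSO wells and 100% = 60 µM reference IDE inhibitor Ii1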
# Target sequence (P14735 whole entry, looked up): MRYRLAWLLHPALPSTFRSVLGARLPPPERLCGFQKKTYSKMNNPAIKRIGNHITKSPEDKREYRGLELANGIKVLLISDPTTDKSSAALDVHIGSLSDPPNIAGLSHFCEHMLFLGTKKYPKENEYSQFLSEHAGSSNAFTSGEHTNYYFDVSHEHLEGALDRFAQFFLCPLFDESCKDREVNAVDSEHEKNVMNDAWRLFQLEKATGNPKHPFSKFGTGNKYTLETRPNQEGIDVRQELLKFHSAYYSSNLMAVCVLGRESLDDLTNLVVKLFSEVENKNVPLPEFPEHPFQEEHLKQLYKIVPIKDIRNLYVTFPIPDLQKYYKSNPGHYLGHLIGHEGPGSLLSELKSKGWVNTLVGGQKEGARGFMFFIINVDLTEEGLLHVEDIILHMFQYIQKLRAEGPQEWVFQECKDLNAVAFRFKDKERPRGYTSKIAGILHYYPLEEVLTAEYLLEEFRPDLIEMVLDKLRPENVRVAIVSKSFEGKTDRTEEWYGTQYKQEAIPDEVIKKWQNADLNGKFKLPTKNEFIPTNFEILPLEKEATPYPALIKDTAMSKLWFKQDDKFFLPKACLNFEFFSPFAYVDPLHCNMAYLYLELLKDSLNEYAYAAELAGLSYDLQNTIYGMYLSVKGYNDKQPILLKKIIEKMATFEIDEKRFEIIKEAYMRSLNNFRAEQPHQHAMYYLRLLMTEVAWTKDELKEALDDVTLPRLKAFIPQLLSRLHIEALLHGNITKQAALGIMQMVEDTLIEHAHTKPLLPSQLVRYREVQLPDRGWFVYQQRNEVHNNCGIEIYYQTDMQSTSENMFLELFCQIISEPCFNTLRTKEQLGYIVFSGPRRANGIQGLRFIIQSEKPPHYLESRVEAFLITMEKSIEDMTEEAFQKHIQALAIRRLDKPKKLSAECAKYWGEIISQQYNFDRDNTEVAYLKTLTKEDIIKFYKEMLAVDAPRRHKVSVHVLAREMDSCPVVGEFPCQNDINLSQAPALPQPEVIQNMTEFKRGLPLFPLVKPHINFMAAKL
# PolyA inhibitor: blocks polyadenylation in yeast reporter cells; S. cerevisiae SKY197-pL101 polyadenylation reporter, beta-gal luminescence; efflux-impaired pdr1/pdr3 knockout yeast; score 100 = 6 SD above DMSO; hit rate 0.02% among 300,000; activity score, % at 12 µM; AID 1875;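 active = lowest replicate activity score at least 50, where 100 means six control SD above control mean; inconclusive = lowest score under 50 but half or more replicates reach 50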;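 also: yeast exposed to compound for 9 h at 30 °C; higher score means more reporter readthrough which indicates perturbed polyadenylation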
# ALR H2O2 inh: inhibitors of human sulfhydryl oxidase ALR. P55789. purified ALR, DTT oxidation, H2O2 HRP-luminol luminescence. inhibition, % (concentration not given with the values). hit rate 3.8% among 290,000. AID 485317;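 active = mean replicate inhibition above about 79%, with every replicate also reaching it, limit read from the data; inconclusive = only one of the two criteria met; inactive = mean below limit and not every replicate reaching it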
# CaV13 ICDI inh: Primary screen for inhibitors of IQ motif and Ca2+-dependent inactivation inhibitor domain binding in CACNA1D, Förster resonance energy transfer in living cells, …; HEK cells, CFP/YFP FRET ICDI-IQ, plate reader, 10 min; percent FRET-ratio fall versus neutral wells; inhibition, % at 12.3 µM; hit rate 0.098% among 340,000; AID 743397;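 active = mean replicate inhibition of at least 30% and at least 1% of replicates passing that level; inconclusive = only one of the two criteria is met; inactive = neither criterion is met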;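 also: 0% = median of the neutral control wells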
# IDE cell activ: activators of human insulin-degrading enzyme in cells; P14735; activation, % at 5.96 µM; HEK cells, FAbeta-B cleavage, fluorescence polarization; 0% vehicle, 100% cell-free pure enzyme wells; hit rate 0.073% among 340,000;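 active = activation above the mean of all tested compounds plus 3 SD, set per screening campaign, cut at about 17% in these data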
# * = called active by the depositor; ? = inconclusive; . = not tested or not shown. Shown are actives, neighbours in structure and some others; about 4.1% of the full set was active somewhere.
SMILES,M18AAP inhibitor,IDE cell inh,PolyA inhibitor,ALR H2O2 inh,CaV13 ICDI inh,IDE cell activ
C[C@@H](NC(=O)Cn1ccc(NC(=O)OCc2ccccc2)nc1=O)c1cccc2ccccc12,.,0,.,-6,-10,6
COCCSc1ccccc1C(=O)N1CCc2ccccc21,-11,.,11,-7,-21,-2
CCCCn1c(C2CCCCC2)nc2cc3[nH]c(=O)c(C(C)C)nc3cc21,-5,0,-1,-19,-9,0
CN(C)c1ccc(C(=O)c2ccc(N(C)C)c(N)c2)cc1N,12,3,-13,95*,-7,0
CSCCC(NC(=O)c1ccccc1Br)C(=O)N1CCCCCCC1 (centres undefined),.,0,-15,0,-6,0
O=C(CSCc1ccc(C(=O)O)cc1)Nc1ccc2ccccc2c1,3,5,-8,99*,-16,2
O=C(NNC1CC(=O)N(c2ccccc2)C1=O)c1ccc(COc2ccccc2Cl)o1 (centres undefined),12,5,-4,5,-18,2
N=c1oc2cc(O)ccc2cc1C(=O)Nc1ccc(Cl)cc1,20,-12,1,-4,113*,-3
CC(NS(=O)(=O)c1ccccc1)C(=O)Nc1ccc2c(c1)OCCO2 (centres undefined),6,5,3,-7,-6,0
COc1ccc(-n2c(=O)c3c4c(sc3n3c(=S)[nH]nc23)COC(C(C)C)C4)cc1 (centres undefined),14,1,-4,97*,-21,.
O=C(Nc1ccc(O)cc1)/C(=C\c1ccncc1)NC(=O)c1ccccc1,1,3,-14,99*,-3,3
COc1ccc(NC2CCCN(C(=O)c3cccnc3)C2)cc1 (centres undefined),3,0,1,97*,-6,-1
CCCCNc1ccc2c(c1)OC[C@@H](CC(C)C)NS2(=O)=O,.,.,.,.,-4,.
CC(C)C[C@H]1CNC(=O)C(=O)N1C[C@@H]1CCCN1C[C@H](CC(C)C)N1C[C@H](Cc2ccc(O)cc2)N(CCc2ccccc2)C(=O)C1=O,.,.,.,.,-3,.
COC(=O)C[C@@H]1C=C[C@H](NS(=O)(=O)c2cccc(F)c2)[C@@H](CO)O1,.,.,.,.,-4,.
COc1ccc(C(=O)N/C(=C\c2cn(S(=O)(=O)N(C)C)c3ccccc23)C(=O)N2CCN(C)CC2)cc1OC,.,.,.,.,-11,.
CCOC(=O)Oc1ccc2c(=O)c(Oc3cc(C)cc(C)c3)coc2c1,-1,2,26,-8,-11,6
Cc1ccc2occ(C3N[C@H](C(=O)O)CS3)c(=O)c2c1 (some centres undefined),24,1,2,99*,-6,2
Cc1cc(C)nc(NS(=O)(=O)c2ccc(NC(=O)Cc3ccccc3F)cc2)n1,-5,-3,9,99*,-3,-1
COCCNc1c(-c2ccc(OC)cc2)nc2ccc(Cl)cn12,2,-3,-6,99*,-5,4
CN(C)c1ccc(/C=N/n2c(-c3ccccc3Br)n[nH]c2=S)cc1,20,-2,1,96*,-5,-4
CN(C)Cc1ccccc1Sc1ccc(Br)cc1,2,1,-7,-10,-8,8
COc1cc(/C=N/N2C(C)CCCC2C)cc(Br)c1O (centres undefined),8,-3,17,99*,-4,4
COc1ccc(NC(=S)Nc2ccccc2)c(OC)c1,-6,1,-23,-11,-17,6
O=C(c1ccc2c(c1)C(=O)N(Cc1ccco1)C2O)N1CCOCC1 (centres undefined),11,-3,2,87*,22,-1
SMILES,M18AAP inhibitor,IDE cell inh,PolyA inhibitor,ALR H2O2 inh,CaV13 ICDI inh,IDE cell activ
C[C@H](NC(=O)c1ccco1)C(=O)Nc1cc(S(=O)(=O)N2CCCC2)ccc1OCC(F)(F)F,.,-1,.,0,-6,0
NS(=O)(=O)c1cccc(NC(=O)CSc2nc3ccc(Cl)cc3[nH]2)c1,-2,3,-1,97*,15,5
CCN1CCCc2cc(CN(CCN3CCOCC3)C(=S)Nc3ccccc3OC)ccc21,11,11,-14,99*,-2,2
Cc1cc(-c2ccccc2)nc2[nH]n(-c3ccccc3)c(=O)c12,-4,4,-40,99*,-5,1
O=C(O)COc1ccc(/C=N/n2c(COc3ccccc3)nc3ccccc3c2=O)cc1,-2,0,4,3,-5,5
COc1ccc(NC(=O)CSc2ncnc3c2cnn3CCc2ccccc2)cc1,0,-3,-7,6,.,3
O=C(CSc1nc2ccccc2s1)NCCCN1CCOCC1,-6,1,-6,-11,-8,-1
CCOC(=O)C1=CCN(S(=O)(=O)c2ccc(Cl)cc2)C1c1cccc(Cl)c1 (centres undefined),.,.,.,.,-2,.
COc1cccc(NC(=O)c2c(C)cc(C)cc2CC(C)(C)C(=O)O)c1,4,8,-7,-15,2,4
O=C(CCN1C(=O)/C(=C\c2ccco2)SC1=S)Nc1ccc(C(=O)O)c(O)c1,30*,1,12,.,-7,3
O=C(CSc1cn(CC(=O)N2CCCCCC2)c2ccccc12)NCC1CCCO1 (centres undefined),2,-4,-3,52,-7,3
Cc1cccc2cc(CN(C(=O)c3cnccn3)C3CCCCC3)c(Cl)nc12,2,-1,3,-13,-7,3
Brc1ccc(C=Nc2ccc3c(c2)OCCOCCOCCO3)s1,11,-3,5,89*,-2,5
COc1cccc(Cn2cnc3c(N)c(C)c(C)cc32)c1,1,-8,-14,33,-5,14
O=C(CN1CCOc2ccccc21)NC1CCN(Cc2ccccc2)CC1,5,1,5,87*,-3,3
CCNc1nc(OC)nc(N(OC)S(=O)(=O)c2ccc(C)cc2)n1,-7,3,3,82*,-2,5
CCC(C)NC(=O)C1c2ccccc2C(=O)N1Cc1ccccc1OC (centres undefined),0,-3,0,0,-9,3
COc1ccc(-c2nc(CSCC(=O)NCCCN3CCCC3=O)c(C)o2)cc1OC,-8,-5,10,98*,-2,4
CCN(C(=O)COC(=O)/C(C#N)=C/c1ccc(N(C)C)cc1)C1CCS(=O)(=O)C1 (centres undefined),.,2,.,-1,-5,-2
O=C1N/C(=N/O)S/C1=C\c1ccccc1-n1cccn1,2,0,-5,93*,6,0
Cc1sc2ncnc(N(C)Cc3ccco3)c2c1C,5,0,-18,-4,.,4
CNc1oc(/C=C/c2ccccc2)nc1C#N,34*,4,-6,0,-5,-5
O=C(CCS(=O)(=O)c1ccccc1)N1CCN(c2ccccc2)CC1,2,4,-9,99*,.,7
COc1ccc(S(=O)(=O)N(C)C(C)CCc2ccco2)cc1 (centres undefined),-7,1,-3,13,-2,-1
